For part of these data: Results with a measured potency or affinity are listed apart.
How the values were obtained:
Staphylococcus aureus = assay: Antibacterial activity against Staphylococcus aureus MRSA ATCC 43300 (CO-ADD:GP_020); MIC in CAMBH media using NBS plates, by Resazurin F(560/590); format: functional; conditions: Concentration 20 uM, ASSAY_TEST Inhibition of Bacterial Growth, detection method Resazurin, Fluorescence (ex560/em590), MEDIA CAMHB, plate type 384well, CORNING #3640, time 18 hr
Acinetobacter baumannii = assay: Antibacterial activity against Acinetobacter baumannii ATCC 19606 (CO-ADD:GN_034); MIC in CAMBH media using NBS plates, by Resazurin F(560/590); format: functional; conditions: Concentration 20 uM, ASSAY_TEST Inhibition of Bacterial Growth, detection method Resazurin, Fluorescence (ex560/em590), MEDIA CAMHB, plate type 384well, CORNING #3640, time 18 hr
Escherichia coli = assay: Antibacterial activity against Escherichia coli ATCC 25922 (CO-ADD:GN_001); MIC in CAMBH media using NBS plates, by Resazurin F(560/590); format: functional; conditions: Concentration 20 uM, ASSAY_TEST Inhibition of Bacterial Growth, detection method Resazurin, Fluorescence (ex560/em590), MEDIA CAMHB, plate type 384well, CORNING #3640, time 18 hr
Klebsiella pneumoniae = conditions: Concentration 20 uM; ASSAY_TEST Inhibition of Bacterial Growth; detection method Absorption (OD600); MEDIA CAMHB; plate type 384well; NBS; CORNING #3640; time 18 hr
Candida albicans = conditions: 20 µM
Cryptococcus neoformans = conditions: Concentration 20 uM; ASSAY_TEST Inhibition of Fungal Growth; detection method Resazurin; Absorption (OD600-OD570); plate type 384well; NBS; CORNING #3640

Row | SMILES | Inhibition (Staphylococcus aureus) | Inhibition (Acinetobacter baumannii) | Inhibition (Escherichia coli) | Inhibition (Klebsiella pneumoniae) | Inhibition (Candida albicans) | Inhibition (Cryptococcus neoformans)
1 | O=c1cccc2n1C[C@H]1CNC[C@H]2C1 | 0.43% | -9.28% | 4.51% | 2.72% | 0.25% | -10.24%
2 | Cc1ccc2cc3c(ccc4ccccc43)c3c2c1CC3 [3-METHYLCHOLANTHRENE] | 32.91% | -6.45% | 10.1% | -1.21% | 1.03% | 3.35%
3 | c1cncc(C2Nc3cccc4cccc(c34)N2)c1 | -23.65% | -11.45% | -11.57% | 4.78% | 10.3% | 30.98%
4 | O=c1cccc2n1C[C@H]1C[C@@H]2CN2CCCC[C@@H]12 | 6.92% | -12.51% | 5.34% | 8.7% | -0.36% | -3.93%
5 | Cc1c(CCN)ccc2c1[nH]c1ccccc12 | 5.19% | -3.14% | 0.87% | 4.23% | 0.65% | -5.14%
6 | COc1cc2c(cc1O)CC1c3c(cc(O)c(OC)c3-2)CCN1C (stereo not given) | 8.78% | -19.02% | 10.6% | 7.6% | -2.23% | -8.59%
7 | FCCN(CCF)c1cccc(Cl)c1 | 3.32% | -11.77% | 4.68% | 20.4% | 0.87% | -7.02%
8 | CCC1CN1P1(=O)OCC(C)([N+](=O)[O-])CO1 (stereo not given) | -8.05% | -16.64% | 2.35% | 8.08% | 0.16% | 0.43%
9 | CC1CC(C)OP(=O)(OCCC#N)O1 (stereo not given) | 11.79% | -12.84% | 9.51% | 9.69% | -4.51% | -8.12%
10 | O=[N+]([O-])c1cc(-c2ccc([As](=O)(O)O)cc2)ccc1[As](=O)(O)O | 16.49% | -5.02% | 9.73% | 17.36% | 0.95% | -9.04%
11 | NN=C1C(Cl)=C(Cl)C(Cl)=C1Cl | -27.05% | -7.11% | -15.84% | 1.32% | 38.7% | 5.21%
12 | N#CC12CNCC1CN=N2 (stereo not given) | 10.47% | 1.05% | -13.15% | 8.95% | 1.04% | 19.07%
13 | CCOP(=O)(OCC)/C(C#N)=C/c1ccc(Br)cc1 | 9.27% | 13.14% | 8.82% | 9.61% | 2.02% | -11.15%
14 | Cc1ccc2c(c1)Oc1ccccc1N=C2 | 14.17% | 5.41% | -0.47% | 8.46% | 8.51% | -3.65%
15 | CC(=O)Nc1ccc([As](=O)(O)c2ccc([N+](=O)[O-])cc2)cc1 | 12.11% | 8.34% | -3.43% | 10.87% | -1.88% | 0.38%
16 | O=C1CC(c2ccc(O)cc2)Oc2cc(O)cc(O)c21 (stereo not given) | 9.17% | 6.14% | -5.6% | 10.18% | 4.1% | -1.84%
17 | CC(=O)Nc1cccc([As](=O)(c2cccc(NC(C)=O)c2)c2cccc(NC(C)=O)c2)c1 | 0.93% | 1.38% | -5.49% | 9.67% | 0.37% | -8.79%
18 | COc1ccc(OC(=O)Nc2ccc([N+](=O)[O-])cc2OC)cc1 | 18.29% | 11.17% | 1.72% | 8.07% | -1.5% | -6.88%

Row | SMILES | Inhibition (Staphylococcus aureus) | Inhibition (Acinetobacter baumannii) | Inhibition (Escherichia coli) | Inhibition (Klebsiella pneumoniae) | Inhibition (Candida albicans) | Inhibition (Cryptococcus neoformans)
19 | O=P(OC1=CCCCC1)(c1ccccc1)c1ccccc1 | 2.77% | -7.09% | 6.17% | 9.43% | 4.11% | -2.72%
20 | CSc1nc(=O)c(/N=N/c2ccc([As](=O)(O)O)cc2)c(N)[nH]1 | -2.85% | 10.89% | 7.88% | 8.89% | -0.24% | -16.43%
21 | C[C@H]1CC[C@@]2(C)[C@@H](CC[C@@H]3[C@@H]2CC[C@]2(C)[C@@H](O)CC[C@@H]32)C1 | 19.61% | 5.34% | 2.81% | 23.84% | 9.51% | -1.26%
22 | C[C@H]1CC[C@H]2NCCN[C@H]2C1 | 3.35% | -12.82% | 14.31% | 13.98% | 0.84% | -10.77%
23 | CC(C)NC1C2CCC(CC2)C1(O)c1ccc(Cl)c(Cl)c1.CS(=O)(=O)O (stereo not given) | 8.47% | -0.12% | 14.13% | 12.75% | 0.41% | -1.76%
24 | CC(Cc1ccccc1)NC(N)=O (stereo not given) | 1.52% | -11.77% | 14.19% | 16.63% | 1.15% | -7.14%
25 | O=C1N(c2nncs2)CCN1[N+](=O)[O-] | 11.64% | 7.25% | 7.74% | 10.14% | 2.04% | -14.15%
26 | c1ccc2c(c1)Sc1ccccc1N2CC1CN2CCC1CC2 (stereo not given) [MEQUITAZINE] | 31.62% | 2.18% | 10.66% | 26.05% | 3.26% | -3.37%
27 | CC(C)CC(NC=O)C(=O)O.COc1cc2c(cc1OC)C13CCN4CC5=CCOC6CC(=O)N2C1C6C5CC43 (stereo not given) | 7.19% | -2.08% | 1.33% | 12.71% | -1.26% | -3.45%
28 | COc1ccc2c(c1)NP(=S)(Oc1ccccc1)N2 (stereo not given) | -0.02% | 7.67% | -4.02% | 16.19% | 18.7% | 0.61%
29 | Cc1ccccc1NC(=O)Oc1cccc(OC(=O)c2ccccc2)c1 | 23.15% | 5.34% | 4.68% | 11.95% | 0.43% | -5.38%
30 | COc1ccc(CCNC2(C#N)CCCCC2)cc1OC | 2.96% | -11.77% | 4.72% | 9.13% | 2.4% | -6.07%
31 | CCCC(=O)N(C)C1=Nc2ccc(Cl)cc2C(c2ccccc2)=[N+]([O-])C1 | 11.96% | 1.65% | -7.17% | 24.44% | 4.49% | -4.22%
32 | COc1cc(C=C2C(=O)NC(=O)NC2=O)ccc1O | 11.9% | 5.89% | 0.28% | 15.76% | 1.49% | -7.52%
33 | OCC1CN1C1CCCCC1 (stereo not given) | -3.39% | -14.33% | 0.67% | 26.1% | 2.25% | -2.3%
34 | O=C(O)CN1C(=O)CN=C(c2ccccn2)c2cc(Cl)ccc21 | 15.35% | 8.33% | -0.79% | 10.65% | 1.18% | 0%
35 | O=C1NC(=O)C(=Cc2ccc3ccccc3c2)C(=O)N1 | 0.11% | 10.33% | -2.67% | 19.68% | 25.6% | -7.82%
